Among the data in PubChem BioAssay (NCI) are growth values, retold here.

Test systems include SR leukemia; RPMI-8226 leukemia; OVCAR-8 ovarian; OVCAR-5 ovarian; OVCAR-4 ovarian; IGROV1 ovarian; OVCAR-3 ovarian; HS 578T breast; NCI/ADR-RES ovarian; SK-OV-3 ovarian.
What all share (test): NCI-60 one-dose screen, 48 h (100 = growth as untreated, 0 = no growth, -100 = all killed)
What all share (conditions): 10 µM unless noted

The panel holds about 83,000 compounds, 20% with a hit somewhere; the sample as a whole holds those more often.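 In brief: 96-well plates, 48 h treatment, single concentration, percent growth endpoint.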 Unmarked numbers belong to inactive results. Activity calls are given as the source filed them. The calls were made as follows: active = growth percent below 10; inactive = the rest.

As for `Cc1ncc(C(=O)Nc2ccc(CN3CCN(C)CC3)c(C(F)(F)F)c2)cc1C#Cc1cnc(N)c2ncccc12`, the growth in the experiment with SR leukemia is -33.9% (active); in the experiment with RPMI-8226 leukemia, -26.2% (active); in the experiment with OVCAR-8 ovarian it was -24.7% (active); in the experiment with OVCAR-5 ovarian, 49.8%; with OVCAR-4 ovarian, -6.15% (active); in the experiment with IGROV1 ovarian, 10.4%. For the same compound, the growth in the experiment with OVCAR-3 ovarian is 55.4%; with HS 578T breast, 24.2%; in the experiment on NCI/ADR-RES ovarian, 33.2%.

For `COc1cc(C2C(C(=O)OCc3ccccc3)=C(C)NC(C)=C2C(=O)OCc2ccccc2)cc(OC)c1OC`, the growth is 4.89% (active) in the experiment on SR leukemia; -0.546% (active) with RPMI-8226 leukemia; 34% in the experiment with OVCAR-8 ovarian; 68.5% with OVCAR-5 ovarian; 37.6% in the experiment on OVCAR-4 ovarian; 38.7% in the experiment with IGROV1 ovarian. In addition, the results for the growth with OVCAR-3 ovarian, with HS 578T breast and with NCI/ADR-RES ovarian were 35.7%, 46.4% and 26.1%, respectively.

Regarding `COc1ccc2nc(Cl)c(/C=C3\CC(c4ccccc4)=NN(c4ccccc4)C3=O)cc2c1`, the growth is 76.6% in the experiment with SR leukemia; 97.3% in the experiment on RPMI-8226 leukemia; 41.8% with OVCAR-8 ovarian; 93.5% with OVCAR-5 ovarian; 37.4% with OVCAR-4 ovarian; 46.5% with SK-OV-3 ovarian. The growth is 50.7% in the experiment on IGROV1 ovarian, 74.4% in the experiment on OVCAR-3 ovarian, 32.9% in the experiment with HS 578T breast and 60.2% in the experiment with NCI/ADR-RES ovarian.

As for `CN1CCN(C(=O)C(C)(C)c2ccc(C(=O)Nc3cn4cc(-c5ccncc5)ccc4n3)cc2)CC1`, the growth in the experiment on SR leukemia was 11.8%; with RPMI-8226 leukemia, 10.7%; in the experiment on OVCAR-8 ovarian, 14.6%; with OVCAR-5 ovarian it was 18.3%; with OVCAR-4 ovarian, 2.83% (active); in the experiment with IGROV1 ovarian, 6.72% (active). Besides, the growth with OVCAR-3 ovarian is -37.4% (active); in the experiment with HS 578T breast, -6.52% (active); in the experiment with NCI/ADR-RES ovarian it was 21.1%.

Consider `COc1ccc(-c2nc3c(N)c(CO)cnc3s2)cc1`, for which the growth with SR leukemia is 93.5%; with RPMI-8226 leukemia it was 92.9%; in the experiment with OVCAR-8 ovarian, 103%; in the experiment with OVCAR-5 ovarian, 80.4%; in the experiment with OVCAR-4 ovarian it was 101%; with IGROV1 ovarian, 84.7%. In addition, the growth in the experiment on OVCAR-3 ovarian was 89.4%; in the experiment on HS 578T breast, 92.8%; with NCI/ADR-RES ovarian, 86.7%.

Take `COc1ccc(/C=C2\COc3ccc(O)cc3C2=O)cc1`: the growth is 15.8% in the experiment on SR leukemia; -0.495% (active) in the experiment on RPMI-8226 leukemia; 95.3% with OVCAR-8 ovarian; 102% with OVCAR-5 ovarian; 104% in the experiment on OVCAR-4 ovarian; 128% with SK-OV-3 ovarian. The growth in the experiment with IGROV1 ovarian is 99.6%; with OVCAR-3 ovarian, 114%; with HS 578T breast it was 104%; in the experiment with NCI/ADR-RES ovarian, 98.5%.

`COc1ccc(/C=C(/c2ccccc2)[N+](=O)[O-])c(OC)c1`: the growth in the experiment with SR leukemia is 6.7% (active); in the experiment on RPMI-8226 leukemia, 1.5% (active); with OVCAR-8 ovarian, 15.8%; with OVCAR-5 ovarian it was -9.82% (active); with OVCAR-4 ovarian it was 14.4%; in the experiment with IGROV1 ovarian, -35.9% (active). The growth in the experiment with OVCAR-3 ovarian is -80.6% (active); in the experiment on HS 578T breast, 46.1%; with NCI/ADR-RES ovarian, -4.93% (active).

On to `O=C(/C=C/C12c3ccccc3C(c3ccccc31)C1C(=O)NC(=O)C12)c1ccc(Br)cc1` (stereo not drawn), for which the growth was 14.4% in the experiment with SR leukemia; -10.7% (active) in the experiment on RPMI-8226 leukemia; 19.6% in the experiment on OVCAR-8 ovarian; 59.6% in the experiment on OVCAR-5 ovarian; 63.9% with OVCAR-4 ovarian; 48% with IGROV1 ovarian. Further, the growth with OVCAR-3 ovarian was 13%; in the experiment on HS 578T breast, 45.2%; in the experiment on NCI/ADR-RES ovarian it was 45.1%.

In the case of `NS(=O)(=O)c1ccc(C(=O)NN2C(=O)c3c(Br)c(Br)c(Br)c(Br)c3C2=O)cc1`, the growth in the experiment with SR leukemia was 94.5%; in the experiment with RPMI-8226 leukemia, 102%; in the experiment with OVCAR-8 ovarian it was 106%; with OVCAR-5 ovarian, 107%; in the experiment with OVCAR-4 ovarian, 104%; in the experiment with IGROV1 ovarian, 104%. The growth was 105% in the experiment on OVCAR-3 ovarian, 94.6% with HS 578T breast and 110% in the experiment on NCI/ADR-RES ovarian.

`CNC1=CC(=O)c2c(C(=O)OC)c(C)[n+]([O-])c(C)c2C1=O`: the growth was 95.5% with SR leukemia; 76.1% with RPMI-8226 leukemia; 35% with OVCAR-8 ovarian; 96.1% in the experiment on OVCAR-5 ovarian; 26% with OVCAR-4 ovarian; 70.2% in the experiment on IGROV1 ovarian. Also, the growth with OVCAR-3 ovarian was 7.04% (active); in the experiment on HS 578T breast, 94.1%; in the experiment with NCI/ADR-RES ovarian it was 70.6%.

For `CN1CCN(C(=S)SCCCCOc2cc(=O)oc3ccccc23)CC1`, the growth in the experiment on SR leukemia was 67.4%; with RPMI-8226 leukemia, 64.8%; with OVCAR-8 ovarian, 78.4%; in the experiment on OVCAR-5 ovarian, 101%; in the experiment on OVCAR-4 ovarian, 72.4%; with IGROV1 ovarian it was 102%. For the same compound, the growth with OVCAR-3 ovarian was 95.8%; in the experiment on HS 578T breast, 96.2%; with NCI/ADR-RES ovarian, 76.2%.

As for `CNC(=O)c1ccccc1Nc1nc(Nc2cc(OC)c(OC)c(OC)c2)ncc1Br`, the growth in the experiment on SR leukemia was 6.27% (active); in the experiment on RPMI-8226 leukemia, 41.5%; in the experiment with OVCAR-8 ovarian it was -20.3% (active); in the experiment with OVCAR-4 ovarian, -34.5% (active); in the experiment on SK-OV-3 ovarian it was -77.2% (active); with IGROV1 ovarian, 4.34% (active). Further, the values for the growth in the experiment on OVCAR-3 ovarian, in the experiment on HS 578T breast and in the experiment on NCI/ADR-RES ovarian were -6.51% (active), -3.22% (active) and -10.7% (active), respectively.

As to `COCCn1cc(-c2csc(-c3c[nH]c4ccc(Br)cc34)n2)c2cccnc21`, the growth was 17% in the experiment on SR leukemia; 22.2% in the experiment with RPMI-8226 leukemia; 21.8% in the experiment with OVCAR-8 ovarian; 55.5% in the experiment with OVCAR-5 ovarian; 31.2% in the experiment with OVCAR-4 ovarian; 42.3% with IGROV1 ovarian. Besides, the growth with OVCAR-3 ovarian was 39%; in the experiment with HS 578T breast, 44.5%; in the experiment on NCI/ADR-RES ovarian it was 10.8%.

For `O=C(/C=C/c1ccc(Oc2ccc(Br)cc2)cc1)c1ccc(Br)cc1`, the growth is 85.7% in the experiment on SR leukemia; 83.5% in the experiment with RPMI-8226 leukemia; 94.7% with OVCAR-8 ovarian; 95% in the experiment with OVCAR-4 ovarian; 108% with SK-OV-3 ovarian; 99% with IGROV1 ovarian. Also, the growth was 102% in the experiment with OVCAR-3 ovarian, 102% in the experiment on HS 578T breast and 98.1% in the experiment on NCI/ADR-RES ovarian.
